The values that follow come from publication PMC5540273 (PLoS ONE, 2017).

Each structure is given as a SMILES string.
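Further: KINOMEscan kinase panel screen.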

This test has as its system CAMK2B. To be noted: concentration: 1 μM, replicates: in singlicate; n = 1.
Turning to `O=C(Nc1n[nH]c2cc(-c3cccs3)ccc12)C1CC1` [SB-731284], the “%Inh” value was 0%.

Take `Fc1cc(Cl)ccc1Nc1ccnc2cc(-c3ccc(CN4CCSCC4)o3)ccc12` [GW560106]: the “%Inh” value worked out at 0%. Next, `Fc1cc(Cl)ccc1Nc1ccnc2cc(-c3ccc(CN4CCOCC4)o3)ccc12` [GW560109]: 0%; `COc1ccc(NC(=O)c2ccoc2)cc1-c1ccc(C(=O)NCC2CC2)cc1` [GW810437]: 0%; `COC(=O)Nc1nc2ccc(Oc3ccc(CC(=O)Nc4cc(C(F)(F)F)ccc4F)cc3)cc2[nH]1` [GW680903]: 0%. Consider `O=C(Nc1n[nH]c2nc(-c3cccc(O)c3)ccc12)C1CC1` [SB-711805], for which the “%Inh” value amounted to 0%. For the molecule `Cc1cccc(Nc2nc(N[C@H]3CCCC[C@H]3N)ncc2C(N)=O)c1.Cl` [GSK986310], the “%Inh” value turned out to be 0%.

Regarding `CCn1c(-c2nonc2N)nc2c(-c3ccccc3)ncc(OCCCN)c21.O=C(O)C(F)(F)F.O=C(O)C(F)(F)F` [GSK260205], the “%Inh” value worked out at 0%. To `COc1ccc(C)c(Nc2ccnc(Nc3ccc(-c4cnc[nH]4)cc3)n2)c1.Cl` [GW784041] belongs 1%; to `CS(=O)(=O)c1cccc(CNc2nc(Nc3ccc4c(c3)CCC(=O)N4)ncc2C(F)(F)F)c1`, 0%. Next, `O=C(O)C(F)(F)F.O=c1[nH]ccc2nc(N[C@@H]3CCNC3)nc(Nc3ccc4c(c3)S(=O)(=O)CC4)c12` [GSK2181306]: 23%; `COc1cc(Nc2nccc(N3CCC(NS(=O)(=O)c4ccc(NC(C)=O)cc4)CC3)n2)cc(OC)c1OC` [GSK1379825]: 0%.

On to `CN(C)CCNS(=O)(=O)c1ccc(-c2ccnc3[nH]ccc23)cc1` [GSK977620], for which the “%Inh” value stood at 0%. Next, `Nc1cccc(-c2ccc3c(N)n[nH]c3c2)c1` [GSK2193613]: 0%; `Cc1ccc(NC(=O)c2ccnc(N3CCCCC3)c2)cc1-c1ccc(C(=O)NCC2CC2)cc1` [GW775610]: 0%.

For the molecule `c1ccc(Oc2ccc(Nc3ccnc4cc(-c5ccc(CN6CCCCC6)o5)ccc34)cc2)nc1` [GW567143], the “%Inh” value worked out at 0%. To `CC(C)c1nc(-c2cccc(NS(=O)(=O)c3c(F)cccc3F)c2)c(-c2ccnc(Nc3ccc(N4CCOCC4)nc3)n2)s1.Cl` [GSK1723980] belongs 0%. Next, `CN(c1ccc(NC(=O)N2CCN(CCCN3CCOCC3)CC2)cc1)c1ccnc(Nc2ccc(CS(C)(=O)=O)cc2)n1.Cl` [GW830899]: 0%.

As for `Cn1cc(-c2ccc3c(c2)CCN3C(=O)Cc2cc(F)cc(F)c2F)c2c(N)ncnc21` [GSK2634140], the “%Inh” value is 0%. To `CC(C)NCC(Cc1ccccc1)NC(=O)c1cc(Br)c(-c2ccnc3[nH]ccc23)s1.Cl.Cl` (stereo not shown) [GSK1383281] belongs 0%; to `COc1cccc(C2=C(Nc3cccc(O)c3)C(=O)NC2=O)c1` [SB-390771], 0%; to `COc1cccc(CC(=O)N2CCc3cc(-c4cn(C)c5ncnc(N)c45)ccc32)c1` [GSK2608899], 0%. For the molecule `O=C(Nc1n[nH]c2nc(-c3ccccc3O)ccc12)C1CC1` [SB-711880], the “%Inh” value is recorded as 0%. Next, `N#CC1(c2cccc(C(=O)Nc3cccc(Oc4ccc5nc(NC(=O)C6CC6)sc5n4)c3)c2)CC1`: 26%; `COc1cc(Nc2nccc(N3CCC(NC(=O)Nc4ccc5c(c4)OCO5)C3)n2)cc(OC)c1OC` (stereo not shown) [GSK1379766]: 0%. Next, `Cc1ccc(-c2ccc3occ(-c4ccc(S(C)=O)cc4)c3c2)nn1` (stereo not shown): 0%. Next, `CN(c1ccc(F)c(NC(=O)c2cccc(OC(C)(C)C#N)c2Cl)c1)c1ccc2nc(NC(=O)C3CC3)sc2n1`: 0%; `CN(c1ccc2c(c1)nc(NCc1ccccc1)n2C)c1ccnc(Nc2ccc(CS(C)(=O)=O)cc2)n1.Cl` [GW811603]: 0%; `Nc1ncc(-c2ccc3nccc(-c4ccncc4)c3c2)cc1S(=O)(=O)N1CCCCC1` [GSK1693850]: 0%. `Nc1ncc(-c2cn[nH]c2)c2scc(-c3ccc4c(c3)CCN4C(=O)Cc3ccccc3)c12` [GSK2593067]: the “%Inh” value was 0%. To `CN(C)c1ncnc2nc[nH]c12` [SKF-31736] belongs 0%; to `Cl.Cl.NC(CNC(=O)c1cc(Br)c(-c2ccnc3[nH]ccc23)s1)c1ccccc1` (stereo not shown) [GSK1322949], 39%. Next, `CNc1nccc(-c2ccc3c(N)n[nH]c3c2)n1` [GSK2206003]: 31%; `COc1cc(Nc2ccnc3cc(-c4ccncc4)ccc23)cc(OC)c1OC.Cl` [GW494610]: 0%. To `COc1cccc(-c2nc(-c3ccccc3)[nH]c2-c2ccncc2)c1` [SB-610250] belongs 0%.

Turning to `O=C1NC(=O)C(c2ccccc2Cl)=C1Nc1cccc(Cl)c1` [SB-342409], the “%Inh” value stood at 0%. To `O=C(O)C(F)(F)F.O=c1[nH]ccc2nc(N[C@@H]3CCNC3)nc(Nc3cc(Cl)cc(Cl)c3)c12` [GSK2188764] belongs 37%.
